# Sampled rows, rich in hits. Any-hit rate of the full collection: about 17%.
# ATXN2 expr inh: reduces ATXN2 reporter expression in HEK-293 cells; Potency, µM (highest dose often 57 µM), without a hit: at the top dose activity change, negative = inhibition, actives largely listed as inhibitors; HEK-293 ATXN2-luciferase reporter, luminescence, 24 h; AID 1745845; hit rate 0.72% among 360,000; also: % is scaled to controls: 0 for no effect and ±100 for the full control effect; nearly all actives have a fitted effect of over 55% in size
#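 qHTS (up to 57 uM final) was run with 24 h compound exposure of reporter cells at 37 °C. Each well was multiplexed: SteadyGlo luminescence measured ATXN2-luciferase expression after a fluorogenic Gly-Phe-AFC viability readout (25 uM final).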
# TGFb inhibitor: inhibitors of TGF-b signaling; HepG2 CAGA-GFP TGF-b/SMAD3 reporter, GFP fluorescence, 18 h; TGF-beta stimulated, 500 pg/mL final; Potency, µM (doses to about 46.1 µM), for the others: at the top dose activity, negative = inhibition, most hits filed as inhibitors; hit rate 1.2% among 410,000; AID 588855; also: % is scaled to controls: 0 for no effect and ±100 for the full control effect; nearly all actives have a fitted effect of over 65% in size
#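 Using HEPG2 CAGA-GFP reporter cells at 1000 cells/well, we pinned test compounds, stimulated with recombinant TGF-beta (500 pg/mL final) and measured total well GFP after 18 h.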
# S2 tox: viability counter-screen for ATXN expression inhibitors; hit rate 0.49% among 400,000; S2 cells (HEK-293 line with an ATXN2-luciferase reporter) viability, CellTiter-Fluor protease fluorescence, 24 h; Potency, µM (doses to about 56.7 µM), usual class: cytotoxic; also: nearly all actives have a fitted effect of over 40% in size
# HepG2 viability: counter-screen for TGF-b inhibitors: cytotoxicity in HepG2 cells; hit rate 0.76% among 410,000; AID 588856; Potency, µM (top dose mostly 46.1 µM), inactives show top-dose activity change, negative = cytotoxicity, usual class: cytotoxic; HepG2 CAGA-GFP viability, ATP luminescence, 18 h
#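 CellTiter-Glo luminescence gave cytotoxicity after 18 hours at 37 degrees C. The cells were HepG2 CAGA-GFP in 1% FBS DMEM, stimulated with 500 pg/mL TGF-beta after compound addition. %Activity was normalised to no-cell wells (complete cell-killing) and DMSO (no toxicity), and curves were fitted and classified.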
# TDP1 cell CPT: growth inhibition of DT40 Tdp1-/-;hTDP1 cells with camptothecin (screen for TDP1 inhibitors); chicken DT40 Tdp1-/-;hTDP1 cells + 20 nM CPT, ATP luminescence, 48 h; Potency, µM (doses to about 46.2 µM), for the others: at the top dose activity change, negative = growth inhibition, hits mostly inhibitors; hit rate 12% among 420,000; AID 686979; also: % is scaled to controls: 0 for no effect and ±100 for the full control effect; nearly all actives have a fitted effect of over 55% in size
#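 Chicken DT40 Tdp1-/- cells complemented with human TDP1, 400 cells/well, exposed to compounds plus 20 nM camptothecin for at least 48 h at 37 C; viability read as ATP content by CellTiter-Glo luminescence.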
# DT40 TDP1 no CPT: qHTS for Inhibitors of human tyrosyl-DNA phosphodiesterase 1 (TDP1): qHTS in cells in absence of CPT; DT40 Tdp1-/- hTDP1 cells, no CPT, ATP luminescence, 48 h; Potency, µM (top dose mostly 46.2 µM), for the others: top-dose activity change, negative = growth inhibition, most hits filed as inhibitors; hit rate 15% among 420,000; AID 686978, 2013; also: % is scaled to controls: 0 for no effect and ±100 for the full control effect; nearly all actives have a fitted effect of over 55% in size
#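 Compound effects on proliferation are scored in DT40 Tdp1-/-;hTDP1 cells in the absence of CPT. ATP levels (CellTiter-Glo luminescence) are recorded after a ≥48 hr, 37 °C incubation.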
# Numbers without * were called inactive; i = inactive; ? = inconclusive; . = not tested or not shown; [ ] = dose if it differs, or a comment. Calls follow the shape of the dose curve; as a rule, active = well fitted curve in the direction sought with a large enough effect; inconclusive = small, poorly fitted or top-dose-only effect, or another doubt; inactive = no such curve, though single readings can be large; an effect the other way counts as inactive or inconclusive. Potency is read from the fitted curve at half-maximal effect.
SMILES,ATXN2 expr inh,TGFb inhibitor,S2 tox,HepG2 viability,TDP1 cell CPT,DT40 TDP1 no CPT
Cc1cc(C)cc(NC(=O)c2oc3ccc4c(c3c2C)C(=O)CC(C)(C)O4)c1,31.6%,-2.3%,i,-32.7%,?,?
Cc1cccc(Oc2ccccc2NC(=O)CSCC(=O)Nc2cc(C)on2)c1,19.9%,0.0%,i,-24.5%,?,?
CCOC(=O)c1[nH]c(C)c(C(=O)NCc2cccc(OC)c2)c1C,0.7%,-8.8%,i,-13.5%,-2.9%,-22.4%
CCOc1ccc(S(=O)(=O)Nc2cccc(C(=O)NCC3CCCO3)c2)cc1 (stereo not given),-7.5%,-6.8%,i,-9.8%,?,?
O=C(O)c1ccc(S(=O)(=O)/N=C2\C=C(Nc3ccccc3F)C(=O)c3ccccc32)cc1,7.94µM*,3.16µM*,7.94µM*,4.47µM*,-96.8%,-85.7%
COc1cc2nc(N(C)C)c(CNC3CCOC(C)(C)C3)cc2c(OC)c1OC (stereo not given),.,.,i,.,-6.7%[9.04 µM],-23.2%
Cc1ccc(CNC(=O)c2cc3c(s2)-c2ccc(Cl)cc2SC3)cc1,-3.7%,-4.0%,i,0.0%,?,-25.8%
Cc1ccc(C(=O)N(Cc2ccc(N(C)C)cc2)Cc2ccco2)cc1,.,.,.,-23.2%,?,20.6µM*
CCN(CC)S(=O)(=O)c1ccc2[nH]c(=O)cc(C(=O)Nc3ccc(C)c(S(=O)(=O)N(CC)CC)c3)c2c1,?,-23.6%,i,-5.4%,?,23.1µM*
O=C(N/N=C/C(Cl)=C/c1ccccc1)c1cnccn1,-13.0%,0.0%,?,-0.6%,16.4µM*,13µM*
BrC(=C\c1ccccc1)/C=N/n1cnnc1,.,26.3%,?,1.5%,0.291µM*,0.581µM*
O=C(Cc1cccc(NC(=O)C2CCN(C(=O)CCc3ccccc3)CC2)c1)Nc1cccc(C(=O)N2CCOCC2)c1,6.0%,-14.6%,i,-16.5%,14.6µM*,14.6µM*
O=C1/C(=C/c2ccccc2F)SC(=S)N1CC(=O)N1CCCCC1c1cccnc1 (stereo not given),.,?,?,12.6µM*,3.66µM*,3.66µM*
CCc1ccccc1N1C(=O)CN(Cc2cc(OC)c(OC)c(OC)c2)C1=S,0.1%,-8.8%,i,-16.1%,?,20.6µM*
CCN1CCN(c2ccc(S(=O)(=O)N3CCOCC3)cc2NC(=O)C(C)Oc2ccc(Cl)cc2)CC1 (stereo not given),-17.7%,-8.4%,i,-21.6%,?,18.4µM*
C1=C(CCNc2ncnc3nc[nH]c23)CCCC1,11.8%,?,?,-26.1%,13µM*,14.6µM*
COc1cc(OC)cc(C(=O)N[C@H](C(=O)Nc2nc3ccc(S(C)(=O)=O)cc3s2)C(C)C)c1,-2.8%[11.3 µM],2.3%,i,5.3%,-3.3%,14.1%
COc1cccc(CNC(=O)c2c3c(nc4ccccc24)C(=O)N(C2CCCCC2)C3)c1,.,1.8%,.,-3.6%,13µM*,20.6µM*
Cc1cccc(OCC(=O)Nc2cccc(-c3nnc(-c4ccccc4)o3)c2)c1C,-32.0%,-0.4%,?,0.2%,-20.9%,?
CCOc1cc(-c2sc(Nc3ccccc3)n[n+]2C)ccc1OC,-5.5%,1.8%,i,-4.0%,?,-23.5%
Cc1c(C(=O)N(C)Cc2ccc(F)cc2)sc(=O)n1Cc1ccc(Cl)c(Cl)c1,0.0%,?,i,-25.0%,?,23.1µM*
Nc1nonc1-n1nnc(C(=O)N/N=C/c2cc(Br)cs2)c1-c1ccccc1,2.4%,?,i,-7.1%,?,?
CCc1cc(C(=O)N2CCOc3ccc(CN4CCN(Cc5ccccn5)CC4)cc3C2)no1,.,.,i,.,1.5%[9.04 µM],-16.5%
CCn1cc(C(=O)NCC(OC)OC)c(=O)c2cc(S(=O)(=O)N(C)C3CCCCC3)ccc21,-25.2%,-10.5%,i,-41.4%,?,-23.0%
O=C(Nc1cc(NC(=O)c2ccccc2Cl)ccc1Cl)c1ccccc1,12.0%,-0.4%,?,-24.6%,?,20.6µM*
COc1ccc(C(=O)CN2C(=O)NC3(CCCCCC3)C2=O)cc1,21.1%,3.4%,i,-11.8%,-2.3%,-28.2%
